Laboratory results reported in the supplement of paper PMC13094657.
± gives the standard deviation of the averaged measurements.

What follows are molecules tested on MDA-MB-231 (assay: kynurenine production, fold change vs DMSO IFNg/TNF control; higher = more kynurenine produced (less inhibition)). Details: pre-treatment time: 18 h then 24 h IFNg/TNF.
In short: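 MDA-MB-231 cells (7 × 10^4/well, 96-well plates, seeded 24 h earlier) were pre-treated 18 h with each natural product in 0.1% DMSO, then stimulated 24 h with IFNγ (1 U/ml) and TNF (6.25 ng/ml) at 37°C. Supernatant kynurenine was read at 492 nm after trichloroacetic acid and p-dimethylaminobenzaldehyde treatment, against 0–100 μM standards. Kynurenine production is the fold change over cytokine-stimulated vehicle wells on the same plate, averaged over duplicate plates in the first screening round.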

Compound | kynurenine production
CN[C@H]1CCc2cc(OC)c(OC)c(OC)c2-c2ccc(OC)c(=O)cc21 [Demecolcine (colcemid)] (compound dose: 10 uM) | 0.486 ± 0.099
CC(=O)O[C@@H]1[C@H]2[C@@H](OC(=O)Cc3ccccc3)[C@@H](C)C[C@]2(OC(C)=O)C(=O)/C(C)=C/[C@@H]2[C@H](CC[C@]13CO3)C2(C)C [Euphorbia Factor L1] (compound dose: 10 uM) | 1.11 ± 0.0098
CC(=O)O[C@@H]1[C@H]2[C@@H](OC(=O)Cc3ccccc3)[C@@H](C)C[C@]2(OC(C)=O)C(=O)/C(C)=C/[C@@H]2[C@H](CC[C@]13CO3)C2(C)C [Euphorbia factor L1] (compound dose: 10 uM) | 1.07 ± 0.11
CC(C)(O)/C=C/C(=O)[C@](C)(O)[C@H]1[C@H](O)C[C@@]2(C)[C@@H]3CC=C4[C@@H](C[C@H](O)C(=O)C4(C)C)[C@]3(C)C(=O)C[C@]12C [Cucurbitacin D] (compound dose: 10 uM) | 0.326 ± 0.083
COc1cc2c3c(c1OC)-c1ccccc1C[C@H]3N(C)CC2 [Nuciferine] (compound dose: 10 uM) | 1.1 ± 0.08
CCCCCCCCCCCCCC(=O)O[C@@H]1[C@@H](C)[C@@]2(O)[C@@H](C=C(CO)C[C@]3(O)C(=O)C(C)=C[C@@H]23)[C@@H]2C(C)(C)[C@]12OC(C)=O [Phorbol 12-Myristate 13-Acetate] (compound dose: 10 uM) | 1.01 ± 0.21
COC(=O)[C@]1(C)CC[C@]2(C)CC[C@]3(C)C4=CC=C5C(=CC(=O)C(O)=C5C)[C@]4(C)CC[C@@]3(C)[C@@H]2C1 [Pristimerin] (compound dose: 10 uM) | 0.0819 ± 0.0029
